# Screening data as filed in PubChem.
# FadD28 FP inh – inhibitors of Mycobacterium tuberculosis FadD28 bisubstrate binding; FadD28 bisubstrate probe binding, fluorescence polarization; inhibition, % at 12.5 µM; hit rate 0.22% among 360,000; AID 588549; in the data active = inhibition above about 8.5%, passing the limit was not always enough
# PrP UTR inh – inhibition of PrP 5' UTR reporter expression; cell-based PrP 5' UTR mRNA reporter, plate reader; inhibition, % (test concentration not listed); hit rate 0.35% among 340,000; AID 488862; in the data active = inhibition above about 52%; also: 0 = median of the neutral control wells
# BioA inh – BioA (M. tuberculosis) enzyme inhibition; purified M. tuberculosis BioA enzyme, plate reader; inhibition, % at 9.99 µM; hit rate 0.096% among 360,000; AID 602481; in the data active = inhibition above about 40%
# Mtb hypoxia rep – reduces hypoxia-regulated biosensor signal in M. tuberculosis. M. tuberculosis hypoxia-regulated fluorescent reporter, fluorescence. hit rate 0.1% among 300,000. fluorescence inhibition, % (test concentration not listed); in the data active = fluorescence inhibition mostly above about 23%, no sharp cut-off; inactive = mostly below about 17%
# PriA SSB inh – blocks PriA binding to SSB C-terminal tail. AlphaScreen SSBct-PriA binding, biotinylated peptide. inhibition, % at 33 µM. hit rate 0.6% among 430,000. AID 1272365; in the data active = inhibition mostly above about 37%, no sharp cut-off; inactive = mostly below about 20%;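 also: plate controls were negative control peptide for no effect and reference peptide for full effect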
# TcdB inh – TcdB glycohydrolase inhibition | P18177 | TcdB glycohydrolase enzymatic assay, plate reader | inhibition, % at 9.99 µM | hit rate 0.24% among 350,000 | AID 652162; in the data active = inhibition above about 10%
# Active calls of the source: *; ? = inconclusive; / = no result shown; ! = not confirmed by another sample. An excerpt weighted towards active compounds, which were near 1% of everything screened.
SMILES,FadD28 FP inh,PrP UTR inh,BioA inh,Mtb hypoxia rep,PriA SSB inh,TcdB inh
COc1cc(/C=C2\SC(=S)N(CCCCC(=O)O)C2=O)ccc1OS(=O)(=O)c1ccc(C)cc1,24*,-18,4,11,7,0
COc1cc(C(O)c2nc3ccccc3s2)cc(OC)c1OC (stereo unspecified),24*,-23,2,-6,-1,0
O=C(Nc1ccc2c(c1)OCO2)c1ccc(N2CCCC2)c([N+](=O)[O-])c1,1,-42,4,-1,39*,/
O=C(NCc1cccnc1)c1csc([C@H]2C[C@H](O)[C@@H](CO)O2)n1,0,/,2,/,/,1
Sc1n[nH]c(-c2ccccn2)n1,/,/,/,/,113*,/
CCOc1ccccc1NC(=O)CCNS(=O)(=O)c1cccc2nonc12,-2,-22,-2,-3,-14,14*
Cc1ccc(CSCCNC(=O)c2ccc(NS(C)(=O)=O)cc2)cc1,15*,-15,-2,5,-5,-1
COc1ccc(/C=C(/C#N)c2cccnc2)cc1OC,-4,-7,58*,/,-4,0
Cc1cc(C)cc(OCC(=O)N2N=C(C(F)(F)F)CC2(O)C(C)(C)C)c1 (stereo unspecified),-4,-19,3,/,49*,/
CC1(c2ccc(OC(F)F)cc2)NC(=O)N(CC(=O)Nc2ccc3[nH]c(=O)[nH]c3c2)C1=O (stereo unspecified),12*,-27,1,3,-1,3
Cc1cc(C)c(S(=O)(=O)c2cccc(Cl)c2)c(Cl)n1,-4,-17,/,6,-4,-7
O=C(NCc1cccc(Cl)c1)c1cccc(S(=O)(=O)N2CCCCC2)c1,-3,-33,-1,29*,-8,1
CS(=O)(=O)Nc1ccc(Oc2ncccn2)cc1,0,-27,2,15,-7,2
Cc1cc(C)c2nc(N(CCCN(C)C)C(=O)c3ccc4c(c3)CCCC4)sc2c1,/,/,/,19,43*,0
Cc1ccccc1-c1nc(C#N)c(N2CCCC2)o1,/,/,/,/,61,/
CSc1cccc2sc(N3CCN(C(=O)Cc4ccc(Cl)s4)CC3)nc12,/,/,/,/,6,/
NS(=O)(=O)c1ccc(CCNc2cnc3cc(S(=O)(=O)N4CCCCC4)ccc3n2)cc1,/,/,/,/,102*,/
CC(=O)c1nn(-c2ccc(Cl)cc2)cc1C(=O)c1ccc(C)cc1,-3,/,-1,47*,-8,0
COc1ccc(S(=O)(=O)Nc2c(C(=O)O)[nH]c3ccccc23)c(OC)c1,-1,-27,4,18,-9,/
Nc1nc(-c2ccccn2)nc2ccc(Cl)cc12,/,/,/,/,116*,/
COc1ccc(Br)c(C(=O)NCCn2ccnc2-c2ncccn2)c1,/,/,/,/,91*,/
C[C@@H]1CN([C@@H](C)CO)S(=O)(=O)c2ccc(-c3ccccc3)cc2O[C@H]1CN(C)S(=O)(=O)c1ccccc1F,/,/,-2,/,/,-2
C[C@H]1CN([C@@H](C)CO)C(=O)Cc2cc(NC(=O)Nc3ccc(C(F)(F)F)cc3)ccc2O[C@H]1CN(C)Cc1ccc(C(=O)Nc2ccccc2N)cc1,/,/,-9,/,/,-4
CC(=O)Nc1ccc(S(=O)(=O)Oc2ccc(C(C)=O)cc2)cc1,/,/,/,/,-11,/
O=C(c1ccc([N+](=O)[O-])cc1)N(Cc1ccc(Cl)cc1)N1C(=O)CCCC1=O,-1,2,0,3,1,0
SMILES,FadD28 FP inh,PrP UTR inh,BioA inh,Mtb hypoxia rep,PriA SSB inh,TcdB inh
COc1ccc(-c2nc3ccc([N+](=O)[O-])cc3[nH]2)cc1,-9,-32,/,12,12,14*
Cc1ccc(S(=O)(=O)/N=C2\C=C(Nc3ccc(O)cc3)C(=O)c3ccccc32)cc1,?,-30,1,5,/,/
COc1cc(/C=C2/SC(=S)NC2=O)ccc1OS(=O)(=O)c1ccc(C)cc1,-12,-46,/,-3,37,/
c1ccc(-c2nc(-c3ccccn3)no2)cc1,0,46,1,5,3,/
C[C@H](CO)N1C[C@H](C)[C@@H](CN(C)C(=O)Nc2ccc(C(F)(F)F)cc2)Oc2c(NS(=O)(=O)c3cn(C)cn3)cccc2C1=O,-20,-10,-1,7,3,13*!
O=C(Oc1ccc(Cl)c2cccnc12)c1ccc(F)cc1,/,/,/,/,-12,/
c1ccc(-c2nn[nH]n2)cc1,-2,-4,/,16,-11,0
O=C(CCCn1nnnc1CN1CCOCC1)N1CCC(c2ccc(F)cc2)C1 (stereo unspecified),1,1,0,-4,39*,0
COC1=C(Nc2ccccc2OC)C(=O)c2ccccc2C1=O,-3,-23,1,-9,68*,0
Cc1cccc(C(=O)n2cnnc2N)c1,-3,-12,/,3,-8,0
CN(C)CCCOc1ccc(Cl)cc1Br,-2,-30,-1,6,51*,/
CCCN1CCCc2cc(CCNC(=O)c3cccs3)ccc21,/,/,/,/,63*,/
O=C(NCCn1ccnc1-c1ncccn1)c1ccc2c(c1)OCO2,/,/,/,/,93*,/
CCOC(=O)C1=C(COC(=O)c2ccc(C)c(S(=O)(=O)N3CCOCC3)c2)NC(=O)NC1C (stereo unspecified),0,-25,-1,7,-7,1
O=C(CSc1nnc(-c2ccccn2)n1Cc1ccco1)c1ccc(-c2ccccc2)cc1,0,-11,-2,-14,49*,/
Clc1ccc2nc(CN3CCCc4ccccc43)cn2c1,0,-27,0,12,43*,3
CC(c1ccccc1)N1C(=O)NC(NC(=O)c2cccnc2)(C(F)(F)F)C1=O (stereo unspecified),-1,-6,-2,2,48*,/
CC(=O)Nc1ccc(NC(=O)Cc2ccc(S(=O)(=O)N3CCCCC3)cc2)cc1,-1,2,-3,-7,-4,13*
CCCOc1ccc(S(=O)(=O)N2CCN(C)CC2)c2ccccc12,-3,3,-4,-6,16,9
CC(C)Cc1nnc(NC(=O)CCC(=O)NCc2ccccc2Cl)s1,-2,-11,/,4,-18,13*
Cn1nc(-c2ccccn2)nc2c(=O)n(C)c(=O)nc1-2,1,26,-3,-2,34,-1
CCOc1ccc2oc(C(=O)OCC(=O)NC3CCCCC3)c(C)c2c1,3,-15,4,32*,-8,-1
CN(C(=O)c1ccno1)c1nnc(-c2ccccn2)s1,-1,-9,2,/,42*,/
CN(C)CCCN1C(=O)c2cccc3c(Br)ccc(c23)C1=O,-4,-102,/,67*,-3,0
CCNc1nc(NCC)n2c(SC(C)C(=O)c3ccc(C)cc3)nnc2n1 (stereo unspecified),-2,-26,2,11,-7,2
COc1ccc2oc(C(=O)NC(C)c3ccccn3)c(C)c2c1 (stereo unspecified),-3,-16,5,-4,-5,1
O=C(CCCSc1ccc(NC(=O)c2cccs2)nn1)NCc1ccccc1Cl,/,/,/,/,-8,/
